Only some compounds are listed: those with a hit (about 21% of all), similar ones and a draw of the others.
HCV inhibitor: inhibitors of hepatitis C virus infection; AID 651820; Huh7.5.1 HCVcc-Cre infection, luciferase reporter, 44 h; Potency, µM (titrated, usually from 41.8 µM), inactives show at the top dose activity change, negative = inhibition, actives largely listed as inhibitors; actives 3.4% (n = 340,000); also: potency is read from the fitted curve at half-maximal effect; % is scaled to controls: 0 for no effect and ±100 for the full control effect
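Cells seeded at 1,000/well and cultured 4 h, then compounds added followed by HCVcc-Cre virus (~0.5 moi). After 44 h further culture, luciferase substrate was added, plates held 15 min at room temperature, and luminescence read for 15 sec.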
Shiga toxin inh: blocks Shiga toxin action in Vero cells. Vero cells, Shiga toxin protein synthesis inhibition reporter. inhibition, % at 38.7 µM. actives 9.2% (n = 290,000). AID 2315; in the data active = inhibition mostly above about 28%, no sharp cut-off; inactive = mostly below about 43%; also: 0% is about no effect
CHX counter: counter-screen for Shiga toxin inhibitors: cycloheximide protein synthesis inhibition. cell reporter, cycloheximide protein synthesis inhibition counterscreen. max response, %. actives 12% (n = 300,000); in the data active = max response mostly above about 13%, no sharp cut-off; inactive = mostly below about 14%; also: read at 38.3 µM for the half of the compounds with a filed dose; 0% is about no effect
Pf growth 96h: inhibits malaria parasite growth, 96 h | P. falciparum luciferase reporter growth, 96 h | Potency, µM (highest dose often 28.7 µM), for the others: top-dose activity change, negative = inhibition, actives largely listed as inhibitors | actives 6.9% (n = 320,000); also: potency is read from the fitted curve at half-maximal effect; % is scaled to controls: 0 for no effect and ±100 for the full control effect
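P. falciparum expressing integrated firefly luciferase grown in erythrocytes (2% hematocrit, 0.05% parasitemia final) with compounds for 96 hours at 37 C, 5% CO2. Growth inhibition read as loss of luminescence after adding luciferase detection reagent.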
Pf growth 48h: inhibits P. falciparum growth in the first generation, 48 h | P. falciparum luciferase growth in erythrocytes, 48 h | Potency, µM (highest dose often 28.7 µM), for the others: top-dose activity change, negative = inhibition, hits mostly inhibitors | actives 5.9% (n = 310,000) | AID 504832; also: potency is read from the fitted curve at half-maximal effect; % is scaled to controls: 0 for no effect and ±100 for the full control effect
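Erythrocytes infected with P. falciparum carrying an integrated firefly luciferase reporter (2% hematocrit, 0.1% parasitemia final) were exposed to compounds in RPMI 1640 with 0.5% Albumax at 37 C, 5% CO2. Growth inhibition was scored as reduced luminescence.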
HCMV inh: blocks human cytomegalovirus replication; actives 4.5% (n = 410,000); activity change, negative = inhibition, % at 57.5 µM; HFF cells, HCMV-luciferase reporter, 72 h; hits give low values; in the data active = activity change below about -60%; inconclusive = no clear call, values can overlap the other calls; inactive = above about -39%; also: % is scaled to controls: 0 for no effect and ±100 for the full control effect
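Steps: HFFs plated, 16 h 37C; compounds added; HCMV-luciferase added to MOI 1 PFU/cell; 72 h 37C; OneGlo reagent, 5 min room temperature; luminescence read, normalized to controls.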
Numbers without * were called inactive; u = inconclusive; x = no result shown; ! = not confirmed by another sample. Unless noted, calls follow the shape of the dose curve; as a rule, active = well fitted inhibition curve with a large enough effect; inconclusive = small, poorly fitted or top-dose-only effect, or another doubt; inactive = no such curve, though single readings can be large or run the other way.

SMILES	HCV inhibitor	Shiga toxin inh	CHX counter	Pf growth 96h	Pf growth 48h	HCMV inh
COc1cccc(C(=O)N(C)C(C)c2nc3ccccc3s2)c1 (stereo unspecified)	4.6%	1.5	3.7	-1.9%	3.7%	-27.6
O=C(Cc1cccc(C(F)(F)F)c1)N1CCN(CC(=O)N2CCCC2)CC1	10.8%	x	x	u	13.1µM*	-4.3
CC(NC(=O)COC(=O)Cc1ccc(Cl)cc1)c1ccccc1 (stereo unspecified)	24.0%	x	x	x	x	-2.6
Cc1ccc(C(C)C)c(OCc2nn(CC(=O)c3ccc(Cl)cc3)c3[n+]2CCCCC3)c1	u	-11.9	-6.2	u	11.7µM*	-111.8*
COC(=O)[C@@H]1CCCN1C(=O)CCc1nnc(C2CCCCC2)o1	10.3%	16.3*	14.4*	16.5µM*	23.6%	-24.3
O=C(Nc1ccsc1C(=O)NC1CCCCC1)c1ccc(F)cc1	-18.9%	-5.8	-0.8	1.65µM*	1.65µM*	19.7
CCOC(=O)C1CC(c2ccccc2)=NNC1=O (stereo unspecified)	-23.9%	-4.0	1.1	13.7%	13.4%	-13.8
Cc1cc(C)c2[nH]c(=O)c(C(c3nnnn3Cc3ccc4c(c3)OCO4)N3CCC(C)CC3)cc2c1 (stereo unspecified)	10.4%	-4.6	-1.8	x	13.1µM*	50.1
Cc1c(C(=O)Nc2ccncc2)oc2ccccc12	u	51.6	34.8*	x	-11.4%	48.7
Cc1ccc(OCC(=O)NC(C)c2ccccc2)cc1 (stereo unspecified)	0.0%	-1.6	-4.2	18.1%	-18.1%	26.7
Cc1c(C2=CCN(S(=O)(=O)c3ccc(Cl)cc3)CC2)c2ccccc2n1CC(=O)N1CCCC1	x	x	x	x	x	11.7
CCOC(=O)Cc1csc(NC(=O)COc2cc(C)cc(C)c2)n1	-26.3%	9.4	-2.6	43.1%	-2.2%	-20.6
O=C(CSc1ncnc2ccccc12)NCC(=O)c1ccccc1	-1.6%	18.2	16.1	u	39.7%	-18.3
Cc1ccc(OCC(=O)N(c2ccc(C)cc2)S(=O)(=O)c2ccc(Cl)cc2)cc1	x	x	x	x	x	-7.0
CCOc1cc2c3c(c1)C1(C(=O)N3C(C)(C)CC2C)C(C#N)=C(N)N2C(=C1C#N)Nc1ccccc12 (stereo unspecified)	u	19.1	-3.0	u	3.29µM*	-7.6
CC(Sc1nc2nn(-c3ccccc3)c(=O)c-2c2n1CCCCC2)C(N)=O (stereo unspecified)	6.0%	17.9	-4.0	x	-16.1%	-12.1
COc1ccccc1C(=O)NNC(=O)c1cccc(C)c1	5.4%	x	23.5*	u	109.5%	71.8
Cc1c(Cl)cccc1NS(=O)(=O)c1ccc2[nH]cc(C(=O)NC3CCCC3)c(=O)c2c1	x	x	x	x	x	7.2
O=S(=O)(NCC1CCCO1)c1ccccc1 (stereo unspecified)	5.5%	12.3	1.1	-18.6%	-3.5%	34.4
COc1cc(O)c2c(=O)c(O)c(-c3ccc(O)c(O)c3)oc2c1	x	-4.1	-3.8	x	x	x
COc1ccc(C=C2c3ccccc3C(=O)c3ccccc32)c(OC)c1	x	-7.2	-3.6	u	u	-88.4*
Cc1c(Cl)c([N+](=O)[O-])nn1CCCC(=O)NCCc1ccccc1	-4.4%	101.8*	31.2*	7.38µM*	41.0%	-29.6
CCNC(=S)Nc1ccc(OCc2nc3ccccc3s2)cc1	u	x	33.2*	55.5%	94.0%	81.3
O=C(CNc1ccccc1)N/N=C/c1c(O)ccc2ccccc12	10µM*	-4.4	14.2	407.2%	u	-89.1*
COc1ccc(N/N=C(\C#N)C(=N)N2CCOCC2)cc1	u	35.8	28.8*	6.9%	72.7%	86.4
SMILES	HCV inhibitor	Shiga toxin inh	CHX counter	Pf growth 96h	Pf growth 48h	HCMV inh
CSc1cccc(NC(=O)N2CCN(S(=O)(=O)c3ccc4c(ccn4C)c3)CC2)c1	x	x	x	x	x	-12.3
COc1ccc(C(=S)N(C)C)cc1OC	21.0%	-19.3	-2.3	8.28µM*	14.7%	28.9
C/C=C/C(=O)N1CC2(CC(c3cccc(NC(=O)/C(C)=C/C)c3)=NO2)C[C@H]1C(N)=O (stereo partly specified)	u	-4.6	-2.2	67.6%	46.1%	7.1
CCOc1cc(/C=C2\COc3ccccc3C2=O)cc(Br)c1OCC(=O)N(C)C	u	21.7	9.8	10.4µM*	u	-39.0
O=[N+]([O-])c1ccc(Cl)c(C2Nc3cccc4cccc(c34)N2)c1	-29.1%	-4.1	-2.8	u	u	-81.5*
COc1ccc(N2CC(NC(=O)C3CCCC3)CC2=O)cc1OC (stereo unspecified)	x	x	x	x	x	-12.1
COC(=O)C(Cc1ccc(N(CCCl)CCCl)cc1)N=Cc1ccccc1O (stereo unspecified)	u	8.8	10.1	0.0%	u	-103.5*
CC(C)(CCl)C(=O)Nc1ccnc(-c2ccncc2)n1	-6.2%	28.5	2.4	-18.4%	-13.9%	u
CC1CN(C(=O)COC(=O)c2ccc(F)cc2Cl)CC(C)O1 (stereo unspecified)	2.7%	14.0	0.9	22.4%	16.9%	-6.2
Cc1cc(NC(=O)Nc2ccc3c(ccn3C)c2)sn1	0.562µM*	x	x	x	x	-5.2
COc1ccc(Cn2nnnc2C(c2cc3cccc(C)c3[nH]c2=O)N2CCOCC2)cc1 (stereo unspecified)	-1.3%	35.1*	19.7	u	9.2%	27.3
CN(CC(=O)Nc1ccc(Cl)cc1)CC(=O)Nc1cccc(Br)c1	1.3%	-8.2	1.0	28.7%	14.7%	12.9
Cc1c(C(=O)Nc2cccnc2Cl)oc2ccccc12	5.5%	81.3*	25.7*	238.9%	156.8%	24.5
COc1ccc2cc3cc(C(=O)N4CCCC(C)C4)oc3nc2c1 (stereo unspecified)	-17.9%	82.0*	37.7*	11.7µM*	18.1%	116.4
CCCCC(=O)OC1=C(C(=O)c2ccccc2)N(CCC)S(=O)(=O)c2ccccc21	x	x	x	x	x	-86.1*
CCc1cccc2sc(N(CCCN3CCOCC3)C(=O)CS(=O)(=O)c3ccccc3)nc12	0.5%	x	x	u	9.28µM*	-12.2
O=C(Nc1cccc(O)c1)c1cc2nc(-c3ccc(Br)cc3)cc(C(F)(F)F)n2n1	x	x	x	x	x	-15.2
Cc1ccc(N2CCN(C(=O)c3nn(C)c4c3CS(=O)(=O)c3ccccc3-4)CC2)c(C)c1	1.0%	-8.0	3.8	37.5%	1.0%	-33.4
Cc1ccnc(NC(=O)c2ccc(Cl)s2)c1	-19.0%	69.5*	53.0*	214.4%	167.6%	x
COc1ccccc1C1CC(=O)NC(C)=C1C(=O)OC(C)C (stereo unspecified)	-3.1%	-11.3	-1.4	24.0%	3.7%	-10.4
COc1ccc(-n2c(C)nc3c(cnn3-c3ccc(C)c(C)c3)c2=O)cc1	9.1%	-1.0	1.3	10.4µM*	x	17.7

From PubChem BioAssay
